According to PubChem BioAssay AID602296 (Broad Institute, 2012):
Screen size: about 2,000 compounds; about 190 (9.5%) were called active. Inconclusive results (about 14%) are left out. Not all results are given here. Values without a mark were called inactive.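 How the source made its calls: active means fitted activation curve crossing 40% at a concentration no higher than the sample's top valid tested dose; inconclusive means flat fitted curve at 30% to 70% activation, or poor curve fit; inactive means signal decrease, flat curve within 30%, or the rest.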

Test: HSF-1 reporter activators over prolonged exposure, confirmation, cell-based, mouse, luciferase, cherry-pick, dose (AID 602296);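 further: test compounds applied by themselves with no MG132 co-treatment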
Conditions: NIH3T3-HGL HSF-1 response element luciferase, 48 h; series mostly up to 26 µM; activation: at the top concentration

Row | Compound | activation
1 | CC12CCC(=O)N1C(C(=O)Nc1cccc3ccccc13)CS2 (stereo not drawn) | -1.65%
2 | COc1ccc(CNCC(O)COc2ccc(C(C)(C)c3ccccc3)cc2)cc1 (stereo not drawn) | -44.6%
3 | COc1ccc(Cl)cc1NC(=O)CCc1nc(-c2ccccc2F)no1 | -32.6%
4 | Cc1ccc(-c2ccc(=O)[nH]n2)cc1 | 6.96%
5 | c1ccc(Cn2nnnc2C(c2cccs2)N2CCc3ccccc3C2)cc1 (stereo not drawn) | -61.7%
6 | COc1ccc(N/C=C(\C=C\C#N)S(=O)(=O)c2ccccc2)cc1 | 2.06%
7 | Cc1cccc(NC(=S)N(CCN(C)C)C(C)c2cccnc2)c1 (stereo not drawn) | -1.67%
8 | COCCOC(=O)C1=C(C)NC(C)=C(C(=O)OCCOC)C1/C=C/c1ccccc1OC | -6.58%
9 | COc1ccc(C(=O)COC(=O)c2cccnc2SC)cc1 | -0.632%
10 | CCOc1ccc(S(=O)(=O)NNC(=S)Nc2ccc(Br)cc2)cc1 | 0.555%
11 | CCOC(=O)c1c(NC(C)=O)sc2c1CCC(C=NCCCN(CC)CC)=C2Sc1ccccc1 | 13%
12 | O=C(c1ccc(Br)cc1)N1CCCC(c2nc(-c3cccs3)no2)C1 (stereo not drawn) | -37.2%
13 | Cc1[nH]c2ccccc2c1CN1CCN(c2ccccn2)CC1 | -15.3%
14 | CCOc1ccc(NC(=O)C2CC(=O)N3CCCN=C3S2)cc1 (stereo not drawn) | -13.2%
15 | CCOC(=O)c1nnc(-c2ccccc2)nc1Sc1ccccc1Cl | -101%
16 | CCC(NC(=O)/C(=C\c1ccc2c(c1)OCO2)NC(C)=O)C(=O)O (stereo not drawn) | -1.08%
17 | Cc1cc(NC(=O)CSc2nc3c(cc2C#N)CCC3)no1 | -57.8%
18 | Cc1nonc1C1CCCN1Cc1cn[nH]c1-c1ccc(-c2ccccc2)cc1 (stereo not drawn) | -16.4%
19 | Cc1ccc2c(CN3CCN(S(=O)(=O)/C=C/c4ccccc4)CC3)cc(=O)oc2c1 | -1.07%
20 | O=C1C2CCCCC2C(=O)N1Cc1ccccc1 (stereo not drawn) | -6.54%
21 | CC(C)C(C)N(Cc1ccc(C(=O)O)cc1)C(=O)c1ccc2ccccc2n1 (stereo not drawn) | -7.06%
22 | O=C(Nc1ccn(Cc2ccccc2F)n1)c1ccc(COc2ccc(Cl)cc2Cl)o1 | -41.2%
23 | Cn1c(CN2CCN(c3ccc(Cl)cc3)CC2)nc2ccccc21 | 7.35%

Row | Compound | activation
24 | Brc1ccc(CSc2nnc(-c3ccccn3)n2Cc2ccco2)cc1 | -64.8%
25 | CSc1nc(S(=O)(=O)c2ccc(C)cc2)c(Cl)s1 | 4.27%
26 | COc1ccc(CCNCc2cc(C)n(-c3ccc(OC)cc3)c2C)cc1 | -9.47%
27 | Cc1cc(C(=O)N/N=C/c2ccc([N+](=O)[O-])s2)c2ccccc2n1 | -39.8%
28 | Clc1ccc(-n2cc(COCc3ccccc3)nn2)cc1 | -82.4%
29 | COc1ccc(Cl)cc1N(CC(=O)Nc1ccccc1SC)S(C)(=O)=O | 5.09%
30 | COc1ccc(OC)c(S(=O)(=O)Nc2ccccc2O)c1 | -3.47%
31 | CCOC(=O)/C=C/C(=O)OCC(=O)NC(c1ccccc1)c1ccccc1 | -43.9%
32 | Cc1onc(-c2ccccc2)c1C(=O)N/N=C/c1cccc(O)c1 | -6.78%
33 | C=CCc1ccc(OCC(O)CO)c(OC)c1 (stereo not drawn) | -2.53%
34 | NC(=O)c1ccc(NC(=O)CC23CC4CC(CC(Br)(C4)C2)C3)cc1 | 2.54%
35 | Cc1cccn2c(=O)nc(SCC(=O)N3N=C(c4cccs4)CC3c3ccc(F)cc3)nc12 (stereo not drawn) | -21.7%
36 | O=C(NNc1c(F)c(F)cc(F)c1F)c1ccc(Cl)nc1 | 7.76%
37 | CCOc1ccc(CN(C)CC(O)COC(c2ccc(OC)cc2)c2ccc(OC)cc2)cc1 (stereo not drawn) | -94%
38 | O=C(/C(=N/N=C/c1ccc(O)c(O)c1)c1ccccc1)c1ccccc1 | -87.1%
39 | Cc1ccc(Cl)c2c1=NC(=O)C=2c1[nH]c(=S)[nH]c1O | -16.3%
40 | Cc1ccc(N(Cc2ccc(C(=O)Nc3ccccc3C(=O)NCc3ccco3)cc2)S(C)(=O)=O)cc1C | -8.84%
41 | CC(C)=C1C2CCC1C1C(=O)N(c3nc(-c4ccccc4)c(C)s3)C(=O)C21 (stereo not drawn) | -19.2%
42 | COc1ccc(CCNC(=O)C2CCCN(Cc3nc(-c4ccccc4C)oc3C)C2)cc1OC (stereo not drawn) | -12.3%
43 | O=C1[C@@H]2Cc3c([nH]c4ccccc34)C(c3ccc([N+](=O)[O-])cc3)N2C(=O)CN1C1CC1 (stereo partly drawn) | -1.65%
44 | CC(=O)c1ccc(N=C2C(=O)Nc3ccccc32)cc1 | 10.8%
45 | Cc1ccc(-c2[nH]c3ccccc3c2C(C[N+](=O)[O-])c2ccco2)cc1 (stereo not drawn) | -25.2%
46 | Cc1cc(Sc2nnc(N)s2)c2ccccc2n1 | -101%

Row | Compound | activation
47 | CC12CN(C(=S)Nc3ccccc3)CC(C)(CN(C(=S)Nc3ccccc3)C1)C2=O | 5.01%
48 | COC(=O)Nc1ccc(S(=O)(=O)N2CCC(C(=O)N3CCCC(C)C3)CC2)cc1 (stereo not drawn) | 8.64%
49 | COc1ccccc1C(=O)NCCCNC(=O)c1ccccn1 | 1.6%
50 | NCCCCCc1nnc(SC/C=C/c2ccccc2)o1 | -5.43%
51 | COc1cc(-c2nnc(SC/C=C/c3ccccc3)n2N)cc(OC)c1OC | -22.3%
52 | COc1cccc(-c2c(C(=O)N/N=C(\C)c3ccc(Cl)s3)nnn2-c2nonc2N)c1 | -28.4%
53 | C=C(C)Cn1c(SCC(=O)O)nnc1-c1ccc(OC)cc1 | -2.32%
54 | CC(=O)COc1cccc2ccc(/C=C/c3ccc(Br)s3)nc12 | 1.39%
55 | Cc1[nH]n(-c2ccccc2)c(=O)c1C(C[N+](=O)[O-])c1ccc(F)cc1 (stereo not drawn) | -47.7%
56 | S=c1[nH]nc(-c2cc(-c3ccccc3)n[nH]2)n1/N=C/C(Br)=C/c1ccccc1 | -108%
57 | C=CCn1c(C2CCCCC2)n[nH]c1=S | -1.72%
58 | COc1ccc2cc(S(=O)(=O)N3CCCCC3)ccc2c1S(=O)(=O)N1CCCCC1 | -15.5%
59 | CCOC(=O)COc1ccc(/C=C2/SC(=Nc3ccccc3)N(Cc3cccnc3)C2=O)cc1OC | -37.4%
60 | CCCCc1nnc(NC(=O)C(C)Sc2nc(C)cc(=O)[nH]2)s1 (stereo not drawn) | 2.97%
61 | CCn1c(CNC(C)=O)nnc1SCC(=O)c1ccc(Br)cc1 | -12% [at 12 µM]
62 | COc1ccc(C(CCNCc2ccccc2)c2ccc(F)cc2)cc1 (stereo not drawn) | -7.83%
63 | Nc1cnn(Cc2ccc(F)cc2)c1 | -9.5%
64 | CC1=CC(C)(C)Nc2ccc(OC(=O)C(Cc3ccccc3)N3C(=O)c4ccccc4C3=O)cc21 (stereo not drawn) | -75.7%
65 | CCOc1ncccc1C(=O)N(C)CC1COc2ccccc2O1 (stereo not drawn) | 4.02%
66 | O=C(CCCN1C(=O)c2cccc3cccc(c23)C1=O)Nc1ccon1 | 9.55%
67 | CCN(CC)CCOc1ccc(/C(=C(/Cl)c2ccccc2)c2ccccc2)cc1 | -59%
68 | CCCCN(C)C(=O)C1CCC(CNS(=O)(=O)c2ccc3c(c2)CC(C)N3C(=O)C2CC2)CC1 (stereo not drawn) | -24.4%
